The full data set covers some 8,800 targets. This sample favours those with a hit. About 0.5% of all pairs of compound and target were hits. A number with no mark means an inactive call.
Key:
Assay in all cases: log2 fold change, soluble protein after heating vs DMSO (PISA); higher = thermal stabilisation; K562 lysate, 10 uM; active = over 0.2 and 3.5 SD of the protein, either way, in both replicates (recomputed)
[1] = compound: NCC(=O)Nc1ccc(-n2nc(C(F)(F)F)cc2-c2ccc3c(ccc4ccccc43)c2)cc1
How it was run: (§1)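 Quantification was by TMTpro 16plex LC-MS/MS with equalised channel sums, applied to the supernatant after 21,000xg for 90 min. Samples were crude K562 extract at 1 mg/mL protein in PBS pH 7.4 with 1 mM MgCl2, treated with 10 μM compound for 30 min, heated for 3 min across 48°C-58°C, pooled and brought to 0.5% NP-40 at 4°C. Values are log-two fold changes in thermal stability relative to solvent controls, from duplicates.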

vorinostat = compound: O=C(CCCCCCC(=O)Nc1ccccc1)NO [vorinostat]
How it was run: as §1

silmitasertib = compound: O=C(O)c1ccc2c(c1)nc(Nc1cccc(Cl)c1)c1ccncc12 [silmitasertib]
How it was run: as §1

[2] = compound: O=C1NC(=O)C(c2cnc3ccccn23)=C1c1cn2c3c(cc(F)cc13)CN(C(=O)N1CCCCC1)CC2
How it was run: as §1

entospletinib = compound: c1cn2cc(-c3ccc4cn[nH]c4c3)nc(Nc3ccc(N4CCOCC4)cc3)c2n1 [entospletinib]
How it was run: as §1

Target: USP8 (UniProt P40818)
Chain of UniProt P40818 (P40818 whole entry, looked up): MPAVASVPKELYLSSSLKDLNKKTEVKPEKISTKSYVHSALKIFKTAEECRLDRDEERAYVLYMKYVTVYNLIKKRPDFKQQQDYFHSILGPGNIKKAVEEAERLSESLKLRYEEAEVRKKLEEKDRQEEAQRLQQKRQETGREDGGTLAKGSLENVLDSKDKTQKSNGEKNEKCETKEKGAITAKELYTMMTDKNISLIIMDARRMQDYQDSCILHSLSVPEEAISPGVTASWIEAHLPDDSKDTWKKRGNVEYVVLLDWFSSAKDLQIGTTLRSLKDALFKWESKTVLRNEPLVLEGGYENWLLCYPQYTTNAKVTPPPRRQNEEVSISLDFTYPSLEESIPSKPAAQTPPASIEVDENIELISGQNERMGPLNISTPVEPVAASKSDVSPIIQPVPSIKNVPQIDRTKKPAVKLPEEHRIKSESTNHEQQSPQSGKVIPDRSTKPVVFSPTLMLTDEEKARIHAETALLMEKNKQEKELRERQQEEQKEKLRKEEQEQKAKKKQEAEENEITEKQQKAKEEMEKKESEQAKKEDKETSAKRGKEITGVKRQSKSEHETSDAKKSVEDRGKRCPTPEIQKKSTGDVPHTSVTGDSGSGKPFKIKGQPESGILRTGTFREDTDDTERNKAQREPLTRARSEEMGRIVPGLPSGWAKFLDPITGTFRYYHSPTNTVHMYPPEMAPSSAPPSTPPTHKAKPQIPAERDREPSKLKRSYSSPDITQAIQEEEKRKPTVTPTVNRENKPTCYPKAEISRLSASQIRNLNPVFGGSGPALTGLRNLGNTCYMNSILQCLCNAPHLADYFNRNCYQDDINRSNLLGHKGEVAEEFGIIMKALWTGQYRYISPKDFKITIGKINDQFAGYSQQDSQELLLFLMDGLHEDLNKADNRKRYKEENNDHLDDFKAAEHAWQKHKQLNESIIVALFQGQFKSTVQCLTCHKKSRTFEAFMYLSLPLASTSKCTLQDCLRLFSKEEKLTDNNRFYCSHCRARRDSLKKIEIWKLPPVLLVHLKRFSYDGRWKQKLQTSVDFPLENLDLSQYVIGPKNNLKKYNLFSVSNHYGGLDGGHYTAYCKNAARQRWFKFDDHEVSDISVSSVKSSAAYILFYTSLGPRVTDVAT
- log2 fold change [1]: 0.012
- log2 fold change (vorinostat): -0.324 (active)
- log2 fold change (silmitasertib): 0.013
- log2 fold change [2]: 0.009
- log2 fold change (entospletinib): 0.012

Target: ZBTB40 (UniProt Q9NUA8)
Chain of UniProt Q9NUA8 (Q9NUA8 whole entry, looked up): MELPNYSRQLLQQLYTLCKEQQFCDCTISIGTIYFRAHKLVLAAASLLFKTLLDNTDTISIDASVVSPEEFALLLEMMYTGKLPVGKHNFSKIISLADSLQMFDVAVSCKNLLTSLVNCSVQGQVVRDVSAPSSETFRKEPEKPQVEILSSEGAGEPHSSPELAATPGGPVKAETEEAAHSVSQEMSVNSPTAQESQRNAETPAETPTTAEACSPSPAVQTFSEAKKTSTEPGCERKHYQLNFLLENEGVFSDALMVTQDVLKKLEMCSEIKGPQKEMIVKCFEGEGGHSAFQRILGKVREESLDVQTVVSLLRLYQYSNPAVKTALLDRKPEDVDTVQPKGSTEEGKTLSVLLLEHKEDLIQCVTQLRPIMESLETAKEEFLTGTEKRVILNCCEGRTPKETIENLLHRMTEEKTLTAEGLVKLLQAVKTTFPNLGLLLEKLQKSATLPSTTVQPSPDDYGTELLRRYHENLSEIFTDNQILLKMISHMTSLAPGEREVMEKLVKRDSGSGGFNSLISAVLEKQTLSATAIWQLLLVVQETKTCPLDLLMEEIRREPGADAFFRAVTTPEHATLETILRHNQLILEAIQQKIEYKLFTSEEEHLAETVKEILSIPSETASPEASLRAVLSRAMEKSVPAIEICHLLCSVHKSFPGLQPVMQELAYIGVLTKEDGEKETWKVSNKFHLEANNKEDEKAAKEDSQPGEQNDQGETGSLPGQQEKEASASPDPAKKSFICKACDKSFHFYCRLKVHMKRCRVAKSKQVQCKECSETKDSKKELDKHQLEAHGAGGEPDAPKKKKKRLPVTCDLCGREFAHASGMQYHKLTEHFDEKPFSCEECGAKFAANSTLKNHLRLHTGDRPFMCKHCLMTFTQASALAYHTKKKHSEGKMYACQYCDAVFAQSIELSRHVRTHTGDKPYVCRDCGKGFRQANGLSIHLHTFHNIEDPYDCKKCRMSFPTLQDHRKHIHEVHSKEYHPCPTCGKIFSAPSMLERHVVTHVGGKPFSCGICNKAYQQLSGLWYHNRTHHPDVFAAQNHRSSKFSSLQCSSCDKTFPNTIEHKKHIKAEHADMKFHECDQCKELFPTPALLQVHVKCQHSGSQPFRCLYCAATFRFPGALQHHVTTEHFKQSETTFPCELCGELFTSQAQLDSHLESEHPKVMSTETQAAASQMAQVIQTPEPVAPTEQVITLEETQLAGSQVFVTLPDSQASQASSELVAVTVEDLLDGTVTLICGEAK
- log2 fold change [1]: 0.073
- log2 fold change (vorinostat): -0.118
- log2 fold change (silmitasertib): 0.024
- log2 fold change [2]: 0.036

Target: WDR36 (UniProt Q8NI36)
- log2 fold change [1]: -0.051
- log2 fold change (vorinostat): -0.345 (active)
- log2 fold change (silmitasertib): 0.044
- log2 fold change [2]: 0.028
- log2 fold change (entospletinib): -0.011

Target: URGCP (UniProt Q8TCY9)
- log2 fold change [1]: 0

Target: YRDC (UniProt Q86U90)
- log2 fold change [1]: 0.024
- log2 fold change (vorinostat): -0.424 (active)
- log2 fold change (silmitasertib): 0.006
- log2 fold change [2]: -0.017
- log2 fold change (entospletinib): -0.016

Target: ZNF644 (UniProt Q9H582)
- log2 fold change [1]: -0.007
- log2 fold change (vorinostat): 0.222
- log2 fold change (silmitasertib): -0.092
- log2 fold change [2]: 0.016
- log2 fold change (entospletinib): -0.022

Target: VPS35L (UniProt Q7Z3J2)
Chain of UniProt Q7Z3J2 (Q7Z3J2 whole entry, looked up): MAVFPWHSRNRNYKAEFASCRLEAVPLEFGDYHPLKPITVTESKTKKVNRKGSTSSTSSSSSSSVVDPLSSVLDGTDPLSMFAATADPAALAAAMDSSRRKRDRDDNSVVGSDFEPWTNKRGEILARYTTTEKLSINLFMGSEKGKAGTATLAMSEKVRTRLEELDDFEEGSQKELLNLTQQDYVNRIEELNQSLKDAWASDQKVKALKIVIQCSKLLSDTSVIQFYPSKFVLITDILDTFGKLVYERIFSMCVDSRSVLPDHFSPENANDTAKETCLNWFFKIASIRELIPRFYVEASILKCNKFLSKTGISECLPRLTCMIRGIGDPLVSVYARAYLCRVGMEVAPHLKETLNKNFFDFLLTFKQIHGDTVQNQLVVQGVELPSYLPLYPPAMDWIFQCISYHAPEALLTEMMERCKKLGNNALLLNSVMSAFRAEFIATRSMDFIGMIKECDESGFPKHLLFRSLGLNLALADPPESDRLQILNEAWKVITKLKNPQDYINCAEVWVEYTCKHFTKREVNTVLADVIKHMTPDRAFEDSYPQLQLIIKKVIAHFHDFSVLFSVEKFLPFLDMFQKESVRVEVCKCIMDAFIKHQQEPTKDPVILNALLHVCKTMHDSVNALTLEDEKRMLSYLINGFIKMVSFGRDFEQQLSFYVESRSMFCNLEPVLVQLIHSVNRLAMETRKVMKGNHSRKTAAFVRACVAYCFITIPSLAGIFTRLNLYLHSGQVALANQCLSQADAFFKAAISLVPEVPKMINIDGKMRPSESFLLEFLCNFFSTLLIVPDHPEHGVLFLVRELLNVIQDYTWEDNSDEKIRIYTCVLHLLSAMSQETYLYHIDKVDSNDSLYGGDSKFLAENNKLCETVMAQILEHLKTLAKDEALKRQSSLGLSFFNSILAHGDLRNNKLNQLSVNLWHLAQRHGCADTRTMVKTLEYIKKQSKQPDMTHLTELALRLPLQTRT
- log2 fold change [1]: 0.019
- log2 fold change (vorinostat): -0.266 (active)
- log2 fold change (silmitasertib): 0.027
- log2 fold change [2]: -0.006
- log2 fold change (entospletinib): 0.015

Target: ZHX1 (UniProt Q9UKY1)
- log2 fold change [1]: 0.043
- log2 fold change (vorinostat): -0.249
- log2 fold change (silmitasertib): -0.094
- log2 fold change [2]: -0.018
- log2 fold change (entospletinib): -0.082

Target: VASP (UniProt P50552)
Chain of UniProt P50552 (P50552 whole entry, looked up): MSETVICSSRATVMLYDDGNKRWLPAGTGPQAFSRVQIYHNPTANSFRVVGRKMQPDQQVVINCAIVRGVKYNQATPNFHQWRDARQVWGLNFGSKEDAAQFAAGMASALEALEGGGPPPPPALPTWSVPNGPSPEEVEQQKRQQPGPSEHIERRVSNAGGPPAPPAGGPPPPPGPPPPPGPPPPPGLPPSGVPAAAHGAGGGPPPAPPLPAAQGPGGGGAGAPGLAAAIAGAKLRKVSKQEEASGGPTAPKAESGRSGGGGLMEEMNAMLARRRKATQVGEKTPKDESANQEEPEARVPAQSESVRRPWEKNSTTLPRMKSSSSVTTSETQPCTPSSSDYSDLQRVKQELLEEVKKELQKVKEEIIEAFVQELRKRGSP
- log2 fold change [1]: 0.035
- log2 fold change (vorinostat): 0.015
- log2 fold change (silmitasertib): 0.015
- log2 fold change [2]: 0.01
- log2 fold change (entospletinib): -0.013

Target: VCPIP1 (UniProt Q96JH7)
Chain of UniProt Q96JH7 (Q96JH7 whole entry, looked up): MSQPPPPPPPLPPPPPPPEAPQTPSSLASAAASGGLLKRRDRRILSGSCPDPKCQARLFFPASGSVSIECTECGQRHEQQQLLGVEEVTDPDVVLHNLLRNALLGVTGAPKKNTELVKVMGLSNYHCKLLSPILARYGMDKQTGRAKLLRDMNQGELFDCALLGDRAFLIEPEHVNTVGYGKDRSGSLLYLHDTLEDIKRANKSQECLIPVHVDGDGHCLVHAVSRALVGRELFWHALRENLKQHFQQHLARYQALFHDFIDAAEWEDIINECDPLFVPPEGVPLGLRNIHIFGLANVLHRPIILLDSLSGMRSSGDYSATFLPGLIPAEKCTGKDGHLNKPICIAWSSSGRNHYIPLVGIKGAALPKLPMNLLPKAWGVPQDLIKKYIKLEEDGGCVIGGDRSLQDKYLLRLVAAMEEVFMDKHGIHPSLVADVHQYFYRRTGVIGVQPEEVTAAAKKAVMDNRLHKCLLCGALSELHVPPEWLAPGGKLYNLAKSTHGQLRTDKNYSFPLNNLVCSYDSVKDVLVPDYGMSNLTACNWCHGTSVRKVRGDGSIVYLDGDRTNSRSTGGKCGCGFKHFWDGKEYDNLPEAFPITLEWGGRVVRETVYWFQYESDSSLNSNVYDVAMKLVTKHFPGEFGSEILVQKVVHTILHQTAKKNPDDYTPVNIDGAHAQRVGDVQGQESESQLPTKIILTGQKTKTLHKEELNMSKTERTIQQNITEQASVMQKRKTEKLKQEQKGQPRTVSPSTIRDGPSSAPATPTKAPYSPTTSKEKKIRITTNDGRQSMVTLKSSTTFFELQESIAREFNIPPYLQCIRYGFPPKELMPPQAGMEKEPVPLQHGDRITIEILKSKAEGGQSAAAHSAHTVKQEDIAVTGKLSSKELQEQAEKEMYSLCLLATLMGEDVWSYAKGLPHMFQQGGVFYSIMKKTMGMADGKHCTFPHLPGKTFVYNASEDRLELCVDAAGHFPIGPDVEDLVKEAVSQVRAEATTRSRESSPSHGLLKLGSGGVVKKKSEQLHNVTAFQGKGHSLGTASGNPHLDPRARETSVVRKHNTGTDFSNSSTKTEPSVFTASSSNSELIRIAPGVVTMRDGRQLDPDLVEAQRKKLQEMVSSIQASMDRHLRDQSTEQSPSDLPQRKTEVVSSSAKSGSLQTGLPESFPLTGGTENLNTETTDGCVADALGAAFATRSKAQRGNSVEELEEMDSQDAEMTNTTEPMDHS
- log2 fold change [1]: 0.007
- log2 fold change (vorinostat): 0.894 (active)
- log2 fold change (silmitasertib): 0.029
- log2 fold change [2]: -0.021
- log2 fold change (entospletinib): 0.006
